Laboratory results taken from PubChem BioAssay (NCI).
This is part of a sample that, as a whole, favours compounds with a hit. Of some 83,000 tested, about 20% had one in any assay.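 Single-concentration screen, 48 h exposure, 96-well plates. Endpoint: percent growth. Below 10 = active.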 A number with no mark means an inactive call. The source made the active and inactive calls.

Legend:
Assay in all cases: NCI-60 one-dose screen, 48 h (100 = growth as untreated, 0 = no growth, -100 = all killed)
Conditions in all cases: 10 µM unless noted
SK-MEL-2 melanoma = tested on: SK-MEL-2 melanoma
EKVX NSCLC = tested on: EKVX NSCLC
SN12C renal = tested on: SN12C renal
UO-31 renal = tested on: UO-31 renal
TK-10 renal = tested on: TK-10 renal
ACHN renal = tested on: ACHN renal
CAKI-1 renal = tested on: CAKI-1 renal
A498 renal = tested on: A498 renal
CCRF-CEM leukemia = tested on: CCRF-CEM leukemia
MOLT-4 leukemia = tested on: MOLT-4 leukemia

| Compound | growth (SK-MEL-2 melanoma) | growth (EKVX NSCLC) | growth (SN12C renal) | growth (UO-31 renal) | growth (TK-10 renal) | growth (ACHN renal) | growth (CAKI-1 renal) | growth (A498 renal) | growth (CCRF-CEM leukemia) | growth (MOLT-4 leukemia) |
| --- | --- | --- | --- | --- | --- | --- | --- | --- | --- | --- |
| Cc1cc(-c2nc3ccccc3s2)ccc1NC(=O)COc1ccc(Cl)cc1 | 104% | 78.9% | 88.3% | 69% | 53.7% | 95.5% | 84.5% | 106% | 106% | 94.5% |
| CN1CCN(Cc2ccc(NC(=O)c3cncc(C#Cc4c(N)ncc5ccc(C#N)cc45)c3)cc2C(F)(F)F)CC1 | 57.4% | -55.3% (active) | 6.26% (active) | -88.5% (active) | 18.3% | -92.8% (active) | 58.3% | 43.3% | -14.2% (active) | -21.3% (active) |
| NC(=S)N/N=C/c1cc(-c2cccc(N)c2)ccn1 | 45.5% | 37.8% | 16.7% | 12.4% | 46.6% | 7.92% (active) | -9.57% (active) | 37.3% | 6.08% (active) | 7.42% (active) |
| COc1cc(OC)c(/C=C/S(=O)(=O)Cc2cnc(OC)c(N)c2)c(OC)c1 | 24.2% | 37.9% | 23.7% | 25.5% | 27.9% | 25.7% | 34% | -1.94% (active) | 15.8% | 1.79% (active) |
| CC1CN(Cc2ccco2)C(=S)N(c2ccccc2)C1=O (stereo not given) | 108% | 84.2% | 92% | 89.6% | 100% | 93.8% | 60.4% | 100% | 83.7% | 122% |
| COc1ccc(CCN2CCCn3c2nc2ccccc2c3=O)cc1 | 51.1% | 45.7% | 45% | 41.1% | 69.3% | 40.4% | 41.7% | -3.97% (active) | 21.1% | 18.5% |
| COc1c2ccccc2c(OC)c2[nH]c(=O)ccc12 | 64.2% | 27.8% | 40.5% | 59.9% | 110% | 65.1% | 81% | 48.3% | -58.7% (active) | 69.4% |
| C=C1CC[C@@H]2[C@](C)(COC(C)=O)[C@H](OC(C)=O)CC[C@@]2(C)[C@@H]1CC(Nc1ccc(S(=O)(=O)Nc2nc(C)cc(C)n2)cc1)C1=CCOC1=O (stereo not given in full) | 88.5% | 74.5% | 38.2% | 71.2% | 111% | 71.6% | 74% | 85.3% | 2.96% (active) | 24.6% |
| O=C1O[C@H]([C@H](O)CO)C(O)=C1O | 104% | 110% | 104% | 99.8% | 104% | 93.9% | 87.1% | 94.3% | 109% | 107% |
| CCOC(=O)/C=C/C(=O)[C@H](CC(C)C)NC(=O)[C@H](Cc1ccccc1)NC(=O)OCc1ccccc1 | 99.8% | 100% | 57.2% | 44.7% | 50.1% | 47.5% | 74.8% | 77.6% | -18.5% (active) | 0.254% (active) |
| S=c1[nH]nc(CSc2ncnc3c2c(-c2ccccc2)cn3-c2ccc(Cl)cc2)o1 | 105% | 92% | 92.8% | 73% | 114% | 92.7% | 76.2% | 94.7% | 90.2% | 98.1% |
| COC(/C=C/c1ccc([N+](=O)[O-])cc1)OC | 99% | 101% | 92.8% | 93.2% | 103% | 107% | 102% | 111% | 39.6% | 69.4% |
| CCN(CC)CC(O)c1cc(-c2ccc(Cl)cc2)nc2c(C)c(Cl)ccc12 (stereo not given) | -68.8% (active) | -63.1% (active) | -86.4% (active) | -78.8% (active) | -92.5% (active) | -93.2% (active) | -100% (active) | -36.4% (active) | -37.4% (active) | -72.4% (active) |
| CCN(CC)CCC(=O)c1ccc(OC)c2ccccc12 | 91.7% | 94% | 106% | 62.3% | 60.1% | 105% | 88.7% | 124% | 18.7% | 29.1% |
| CSc1[nH]c2ncnc(N)c2c1C#N | 91% | 83.2% | 99.4% | 76% | 85.4% | 97.4% | 37.7% | 125% | 110% | 89.7% |
| CC1=C(C)C(=O)OC([C@](C)(O)[C@]2(O)CC[C@@]3(O)[C@@H]4C[C@H]5O[C@]56CC=CC(=O)[C@]6(C)[C@H]4CC[C@]23COC(=O)c2ccc(C)o2)C1 (stereo not given in full) | -63% (active) | -46.9% (active) | -61% (active) | -96.6% (active) | -89.8% (active) | -95.7% (active) | -87.2% (active) | -78.3% (active) | 0.17% (active) | 4.89% (active) |
| O=C1C(=O)N(CCCCn2cc(CO)nn2)c2ccccc21 | 98.8% | 92.4% | 104% | 87.7% | 102% | 101% | 87.8% | 99.4% | 104% | 95.7% |
| COc1ccc(-c2nn(-c3ccccc3)cc2/C=C/C(=O)OCc2cn(-c3ccc(F)c(Cl)c3)nn2)cc1 | 86.9% | 101% | 80.1% | 43% | 118% | 83.3% | 79.2% | 77.3% | 101% | 71.2% |
| CCN(CC)CC#CCOC(=O)[C@]1(C)CCC[C@@]2(C)[C@H]1CC(C=O)=C1C=C(C(C)C)CC[C@@H]12 | 88% | 77.8% | 77.6% | 52.6% | 77.1% | 86.9% | 101% | 69.7% | 50.4% | 50.1% |
| CSc1nc(NCCO)c(C#N)c(-c2cccc(N)c2)n1 | 108% | 81.4% | 94.7% | 74.6% | 145% | 92.3% | 80.3% | 83.7% | 94.9% | 95.6% |
| COc1cc(/C=N\NC(=O)CN2CCN(c3cc4c(cc3F)c(=O)c(C(=O)N/N=C/c3ccc(O)c(OC)c3)cn4C3CC3)CC2)ccc1O | 68% | 84.3% | 53.4% | 76.7% | 91.7% | 99.2% | 82.8% | 85.3% | 18.9% | 5.76% (active) |
| CCCNc1nc(SC)nc(-c2cccc(N)c2)c1C#N | 111% | 82.6% | 90.1% | 76.8% | 150% | 97.7% | 73% | 72.4% | 108% | 101% |
| O=C1C2CC=CCC2C(=O)N1CNc1ccc(Cl)cc1 (stereo not given) | 94.2% | 88.6% | 90.8% | 47% | 107% | 88.8% | 90.2% | 96.5% | 120% | 101% |
| C=C1CC2(OC1=O)C(=O)Nc1ccccc12 (stereo not given) | 92.5% | 74.4% | 40.5% | 19.7% | 22.3% | 7.77% (active) | 31.5% | 72.8% | 0.987% (active) | 18.7% |
| Cc1[nH]n(-c2ccccc2)c2nc3nncc3c(-c3ccc(Cl)cc3)c12 | 123% | 97% | 93.1% | 96.6% | 112% | 104% | 90.3% | 102% | 89.7% | 101% |
| Cc1ccc2cnc(N)c(C#Cc3cncc(C(=O)Nc4ccc(CN5CCN(C)CC5)c(C(F)(F)F)c4)c3)c2c1 | -62.1% (active) | -93.9% (active) | -97.5% (active) | -93.3% (active) | -94.4% (active) | -99.6% (active) | -95.1% (active) | -94.2% (active) | -45% (active) | -54.8% (active) |
| CCCCCCCCSC1=CC(=O)C(OC)=C(OC)C1=O | 26.3% | 43.8% | 10.7% | -92.7% (active) | -99.3% (active) | -77.8% (active) | -45.6% (active) | 65.5% | -15.8% (active) | -5.17% (active) |
